Compound activity as filed in PubChem BioAssay.
This is a sample that favours compounds with a hit; in the whole collection about 0.51% have one here.
AddAB inh: less growth of phage-infected E. coli with AddAB. inhibition, % at 11.9 µM. hit rate 0.29% among 330,000. E. coli expressing H. pylori AddAB, absorbance growth; in the data active = inhibition above about 12%;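 note: 0% = vehicle wells of infected cells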
E coli growth-1: counter-screen for AddAB inhibitors: E. coli growth inhibition; E. coli V3065 growth, OD600 absorbance, 18 h; inhibition, % at 11.9 µM; hit rate 0.27% among 330,000; AID 449728;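 active = inhibition above the campaign's mean inhibition across all tested compounds plus 3 SD, cut at about 9.9% in these data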;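 note: uninfected addAB+ strain grown without phage in ampicillin broth; 0% = DMSO wells and 100% = ciprofloxacin 0.95 µg/ml wells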
E coli growth-2: inhibitors of Escherichia coli growth | OD600, 23 h; hits give low values | OD600 absorbance (test concentration not listed) | hit rate 0.21% among 330,000;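 active = OD600 absorbance below the run mean of sample wells minus 3.6 SD, in any replicate, cut at about 0.56 in these data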
Tat export inh: blocks Tat-dependent protein export in E. coli | E. coli MC4100 TorA-mCherry Tat export, fluorescence | inhibition, % at 10 µM | hit rate 0.036% among 340,000 | AID 488895;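 active = mean replicate inhibition at least 50% and at least half of replicates individually reaching 50%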;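 note: exported cargo escapes ClpAP degradation while cytoplasmic cargo is degraded and loses fluorescence; 0% = median of neutral control wells and 100% = median of NaSCN control wells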
phage Ecoli inh: E. coli growth loss with phage present; growth absorbance; inhibition, % at 11.9 µM; hit rate 0.26% among 360,000; AID 651602; in the data active = inhibition above about 11%
An asterisk follows results filed as active; ? = inconclusive; / = no result shown.

SMILES	AddAB inh	E coli growth-1	E coli growth-2	Tat export inh	phage Ecoli inh
Nc1nc(Cl)nc2c1ncn2C1CCC(CO)O1 (stereo not given)	/	/	/	/	3
Oc1ccc(CN2CCN(c3ccccc3)CC2)c2cccnc12	3	2	0.62	2	/
COc1ccc(C2C=CCN(Cc3ccc(N(C)C)cc3)CC(=O)N2Cc2ccc(F)cc2)cc1 (stereo not given)	/	/	0.69	/	/
CN(C)C=C(C(=O)c1ccc(F)cc1)S(=O)(=O)c1ccc(F)cc1	/	/	0.71	/	/
COC(=O)C1CC2CCC(O)CC2N1Cc1ccc(C(C)(C)C)cc1 (stereo not given)	/	/	0.7	/	/
CO[C@@]1(NC(=O)C2SC(=C(C(N)=O)C(=O)O)S2)C(=O)N2C(C(=O)O)=C(CSc3nnnn3C)CSC21 (stereo not given in full)	/	/	0.061*	/	/
CCCCCCCCCCCCCCCCn1cc[n+](C)c1	0	-3	0.066*	?	2
CCN1CCN(C(=O)NC(C(=O)NC2C(=O)N3C(C(=O)O)=C(CSc4nnnn4C)CSC23)c2ccc(O)cc2)C(=O)C1=O (stereo not given)	/	/	0.061*	/	/
CC(=O)Oc1ccc(C(=O)Cc2ccccn2)c(O)c1	3	-1	0.65	56*	3
CCOC(=O)C1CN(c2cc3c(cc2F)c(=O)c(C(=O)O)cn3CC)OC1C(=O)OCC (stereo not given)	3	-1	0.66	0	4
COc1cc(CC(C)C(C)Cc2ccc(O)c(OC)c2)ccc1O (stereo not given)	/	/	0.7	/	/
Oc1ccc(CN2CCC(Cc3ccccc3)CC2)c2cccnc12	/	/	0.46*	/	9
Cc1cc(Nc2cccc(Cl)c2)nc(NCc2ccccc2)n1	0	1	0.46*	-2	4
CCc1ncc(C)[nH]1	0	-1	/	/	2
O=[N+]([O-])c1ccc(-[n+]2ccc3ccccc3c2)c([N+](=O)[O-])c1	5	2	0.45*	-1	3
CC(C)CC1(C(=O)O)NC(c2ccccc2O)C2C(=O)N(C(C)C)C(=O)C21 (stereo not given)	0	-2	0.78	1	3
O=C(/C=C/c1ccccc1)NC(=S)NNC(=O)c1cnccn1	11	11*	/	2	9
Brc1ccc(NN=C(N=Nc2nn[nH]n2)c2ccccc2)cc1	/	/	0.6	/	/
O=Nc1c(O)c2ccccc2c2ccccc12	10	6	0.53	-9	11*
O=C(Cc1ccccc1)NNC(=S)NC(=O)c1cccs1	-6	-8	0.45*	/	-4
Nc1ncc(N=Nc2cc(C(=O)O)ccc2Cl)s1	10	11*	0.63	-8	6
Cc1nn(CC(=O)NC2C(=O)N3C(C(=O)O)=C(CSc4nnnn4C)CSC23)cc1Br (stereo not given)	0	1	0.46*	-11	5
NC(N)=NN=Cc1ccc(OCc2ccccc2)c(OCc2ccccc2)c1	/	/	0.069*	/	/
N#Cc1cccc(NC(=O)Nc2cccs2)c1	6	5	0.54*	2	5
O=C1C=C(C=Cc2ccccc2)CC(c2ccc3c(c2)OCO3)C1 (stereo not given)	/	/	0.7	/	/
SMILES	AddAB inh	E coli growth-1	E coli growth-2	Tat export inh	phage Ecoli inh
S=C(NCc1cccnc1)Nc1ccc(Cl)c(Cl)c1	11	11*	0.49	-12	10
Cc1ccc(Nc2nc(NCc3ccco3)c3ccccc3n2)cc1	0	4	0.41*	-64	4
Cc1nn(C)c(C(=O)NN=Cc2ccccc2)c1[N+](=O)[O-]	/	/	0.72	/	/
O=C(Nc1nc2c(Cl)cccc2s1)c1ccc([N+](=O)[O-])o1	3	5	0.5*	-28	1
O=C(NCc1nc2ccccc2[nH]1)C1=CC(c2ccc(C(F)(F)F)cc2)CC(OCCCCO)O1 (stereo not given)	/	/	0.67	/	/
COCC=CC1=CC2=CC(=O)C(C)(OC(=O)c3cnc4ccccc4n3)C(=O)C2=CN1c1ccccc1 (stereo not given)	/	/	0.65	/	/
Nc1ccccc1SCc1cn2ccccc2n1	5	4	0.62	75*	5
